The whole screen tested about 48,000 compounds, of which about 13,000 (27%) showed an effect of 50% or more. This is one part of the list.
These compounds were tested on Wolbachia pipientis (assay: Anti-Wolbachia Cell-Based Screen). Conditions: 5 µM.
Format: functional
Design: scale not given: in the data most compounds retested in dose-response had high values

Row | Compound | Percent Effect [%]
1 | COc1ncccc1NC(=O)N1CCCC1c1cc(C)no1 (stereo unspecified) | -4.048
2 | CC(=O)NC1CCN(c2ccc(C#N)cc2C(F)(F)F)CC1 | 29.91
3 | Cc1ccc2cc(CNCCCN3CCOCC3)c(=O)[nH]c2c1C | 110.9
4 | CSCC[C@@H](CO)Nc1ccc(-c2nc(C3CC3)no2)cn1 | -21.62
5 | c1ccc(-c2nnc3sc(CCN4CCCC4)nn23)cc1 | 117
6 | Cc1ccc2c(c1)C(NC(=O)N(C)C)CC21CCN(CC2CC2)CC1.O=C(O)C(F)(F)F (stereo unspecified) | 116.9
7 | O=C(Cc1ccc2c(c1)OCC2)Nc1nn[nH]n1 | 216.7
8 | O=C(N1CCOCC1)N1CCc2ncnc(NC3CCC3)c2CC1.O=C(O)C(F)(F)F | 91.29
9 | Cc1nc(CN2CCCC(NCc3sccc3C)C2)no1 (stereo unspecified) | 84.94
10 | COc1ccc(OC)c(C2C3=C(COC3=O)Nc3[nH]nc(C)c32)c1 (stereo unspecified) | 5.984
11 | Cc1cccc(CNCC2COC3(CCCC3)O2)c1C (stereo unspecified) | -2.633
12 | Cc1cccc2nc(CSCC(=O)Nc3nnc(C(C)C)s3)cc(=O)n12 | 122.4
13 | Cc1ncncc1-c1ccnc(NC(C)C)n1 | 107.6
14 | CCN(C(=O)Cc1ccc(NCc2ncc[nH]2)cc1)c1ccccc1 | -2.92
15 | O=S(=O)(Cc1ccccc1)NCc1ccco1 | 0.9463
16 | CC(C)CCS(=O)(=O)CC(=O)N1CCCC1c1cnn(C)c1 (stereo unspecified) | 5.656
17 | Cc1ccc2oc(=O)n(CCC(=O)N3CCC4(CN(C)C(=O)O4)C3)c2c1 (stereo unspecified) | 2.838
18 | O=C(O)C(F)(F)F.O=C(O)C(F)(F)F.c1cc2c(cc1CN1C[C@@H]3COC[C@@H](N4CCCC4)[C@@H]3C1)OCO2 | 5.593
19 | COC(=O)Nc1cccc(C(=O)N(C)Cc2cccc(O)c2)c1 | 89.16
20 | Cc1nc[nH]c1-c1nccn1CCN1CCCOC1=O | 97.83
21 | Cc1noc(C)c1CN1C(=O)[C@H]2CC[C@@H]1CN(Cc1ccc(Cl)cc1)C2 | -8.21
22 | COCc1nc(C2CC2)nn1-c1ccccc1Cl | -16.97
23 | CCN(CC)CCn1ccnc1-c1cccc(C#N)c1 | 11.68
24 | CC(C)c1nnc(CN2CCCC2Cn2cncn2)o1 (stereo unspecified) | 2.76

Row | Compound | Percent Effect [%]
25 | Cc1ccccc1CN1CCN(C(=O)c2ccn(C(C)(C)C)c2)CC1 | 106.5
26 | Cc1cc(Cn2cc(C#N)c(=O)c3ccccc32)no1 | 6.304
27 | Cc1cc(C[S+]([O-])CC(=O)Nc2c(C)cccc2C)no1 (stereo unspecified) | 4.503
28 | COCCN(Cc1noc(-c2ccc(OC)cc2)n1)C1CC1 | 20.29
29 | Cc1cnc2n(c1=O)C(CC(=O)NCc1ccc(Cl)cc1)CS2 (stereo unspecified) | 120.8
30 | O=C(CCc1ccc2c(c1)CCO2)Nc1nnn[nH]1 | 108.2
31 | Cc1nc(N2CCOCC2)nc2c1CN(C(=O)Cc1ccccn1)CC2 | 6.226
32 | CN(C)CC1CSCCCN1S(=O)(=O)Cc1ccc(C(F)(F)F)cc1 (stereo unspecified) | -4.653
33 | Cn1nnc2c1CCN(CC1CC1)C2COCC1CC1.O=C(O)C(F)(F)F (stereo unspecified) | 12.72
34 | Cc1cc(C)nc(CN(C)C(=O)C(c2cccnc2)N2CCCC2)c1 (stereo unspecified) | 24.45
35 | Cn1cc(C2CC(=O)NC23CCN(Cc2cccc(F)c2)CC3)cn1.O=C(O)C(F)(F)F (stereo unspecified) | 101.2
36 | Cc1ccc(NC2CCN(C(=O)CCNS(C)(=O)=O)CC2)nn1 | -0.08742
37 | COCCN(CCC#N)S(=O)(=O)c1ccc(F)cc1Cl | -17.33
38 | Cc1ccsc1C(=O)N1CCC2(CC1)C(=O)N(C)CCN2CC1CC1.O=C(O)C(F)(F)F | 98.73
39 | Cc1cnn(CC2CCCN2C(=O)c2cn(-c3ccccc3)nc2C)c1 (stereo unspecified) | -0.04653
40 | O=c1cc(Cn2cncn2)nc2n1CCCN(CC1CCOCC1)C2 | -15.84
41 | Cc1ccc(CCNC(=O)NCc2cccc(OC(F)F)c2)cn1 | -2.718
42 | CCCN(Cc1cccc(OCCO)c1)Cc1ccccc1OC | 8.157
43 | Cc1ccc(CNC(=O)NCc2csc(C)n2)cn1 | -1.986
44 | O=C(CSCC1CC1)N1CCCC(c2nccn2Cc2cccnc2)C1 (stereo unspecified) | -14.92
45 | COCCCC1CCCCN1Cc1cc(F)ccc1-n1cccn1 (stereo unspecified) | -9.489
46 | c1ccc(Cn2cc(CNCC3CCCN3c3cccnn3)cn2)cc1 (stereo unspecified) | 20.91
47 | CC1COCCN1Cc1nc(-c2cccc(C(F)(F)F)c2)no1 (stereo unspecified) | 102.5
48 | CC(CNC(=O)N1CCN(CC(F)F)CC1)Cc1cccs1 (stereo unspecified) | 5.816

Row | Compound | Percent Effect [%]
49 | CN(Cc1ccco1)C(=O)NCc1ccnc(SC(C)(C)C)c1 | 12.7
50 | CCOC1CC2(CCN(CCO)CC2)c2ccc(C)cc21 (stereo unspecified) | 12.38
51 | CC(C)NC(=O)Nc1ccc2c(c1)ncn2CC(=O)NCCN(C)C | 117
52 | Cc1nccc(NCc2cncc3c2CCN(CC2CC2)C3)n1.Cl.Cl | 94.72
53 | Cc1cc(=O)n2nc(Oc3cccc(C(N)=O)c3)sc2n1 | 92.57
54 | Cc1n[nH]c(C)c1C1CCCN1C(=O)CNC(=O)C(C)(C)C (stereo unspecified) | 1.097
55 | CC(C)n1cnnc1CN(C)Cc1cnc(-c2ccccn2)nc1 | 11.81
56 | O=C1CCCN1CCC1CCCCN1C(=O)c1ccc(SCCO)cc1 (stereo unspecified) | 10.34
57 | CC(Sc1nncn1C)C(=O)NCCCOc1ccc(F)cc1 (stereo unspecified) | 7.065
58 | CC1=N[C@@]2(CC[C@@H]3CN(CC(=O)N(C)C)C[C@@H]32)C(=O)N1CC(C)C.O=C(O)C(F)(F)F | 6.41
59 | COC1CCN(C(=O)CCn2ccc(=O)[nH]c2=O)CC1 | -8.705
60 | CCN(C)C(=O)CCC(=O)c1cccs1 | 14.3
61 | Cc1csc(CNC(=O)NCC(O)c2ccc(F)cc2)n1 (stereo unspecified) | 8.268
62 | O=S(=O)(Cc1ccccc1F)NCCN1CCOCC1 | -10.21
63 | COc1c(CNC(C)C(=O)NC2CCCC2)c(C)nn1C (stereo unspecified) | 6.635
64 | CCOc1ccc(S(=O)(=O)NCc2cccnc2N(C)C)cc1 | -21.99
65 | CC(C)Cc1cc(NC(=O)c2ccc[nH]2)n(C)n1 | 5.511
66 | O=C(Cn1ccc2ccc(Br)cc21)NC[C@@H]1CCCN2CCCC[C@H]12 | 19.6
67 | Cc1cccc(N2CC3(CCN(S(=O)(=O)C4CC4)C3)C2)n1.O=C(O)C(F)(F)F | 2.181
68 | CCc1nc2n(n1)CCCC2NC(=O)Nc1ccc(SC)c(F)c1 (stereo unspecified) | -17.88
69 | CC1CN(C)c2ccccc2CN1C(=O)CSc1ccncc1 (stereo unspecified) | -15.08
70 | CC(C)(C)OC(=O)N1CSC[C@@H]1C(=O)NCc1ccncc1 | -9.296
71 | Cc1ccc(C(=O)N2CCC(=O)N(CC3CC3)C(C(C)C)C2)c(=O)[nH]1 (stereo unspecified) | 0.658

From ChEMBL document CHEMBL3988442, “University of Dundee, Small-Polar-MMV Screening Library” (2021)
